Values joined by “and” are separate entries in the source; they are usually repeats but may differ in a detail not shown here. Equal entries are not always repeated. Where a structure was tested more than once in an assay, its records may differ in their call. Active and inactive are the calls of the source. Rule for the calls: active = hit-call score of the fitted dose curve at least 0.9, where 1 is the maximum; inactive = score below 0.9.

Read-out in test [1]: Macrophage colony-stimulating factor (MCSF), CSF1 (gene 1435)
Briefly: BSK_hDFCGF_MCSF: BioMAP Diversity Plus: hDFCGF Assay for Macrophage colony-stimulating factor (MCSF) Biomarker Activity (AID 2283060). Conditions: primary human foreskin fibroblasts; actives raise or lower the signal. An outline of the steps:
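M-CSF levels, determined by ELISA, are taken at 24 h after dosing human skin fibroblasts. Responses in either direction are fitted with DMSO serving as the baseline.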

Test [2] can be described thus: BSK_hDFCGF_SRB: Viability Assessment in the BioMAP Diversity Plus: hDFCGF Assay (AID 2283061).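 Note: cells exposed to compound for 24 h before the read.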 Conditions: primary human foreskin fibroblasts. An outline of the steps: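 Cells were dosed with test chemical, cultured 24 h, fixed with 10% TCA, then stained with 0.1% SRB and read at 560 nm. The fibroblasts were human foreskin primary cells, and DMSO served as baseline.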

Read-out in test [3]: TIMP metallopeptidase inhibitor 1 (TIMP1), TIMP1 (gene 7076)
Briefly: BSK_hDFCGF_TIMP1: BioMAP Diversity Plus: hDFCGF Assay for TIMP metallopeptidase inhibitor 1 (TIMP1) Biomarker Activity (AID 2283062). The conditions noted are these: primary human foreskin fibroblasts; actives raise or lower the signal. The gist of the method:
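Fibroblasts from human foreskin are treated with test chemical and harvested at 24 h. TIMP-1 is quantified by ELISA, and gain or loss of signal is scored against DMSO.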

Read-out in test [4]: Monokine induced gamma interferon (MIG), CXCL9 (gene 4283)
The test is described as follows: BSK_hDFCGF_MIG: BioMAP Diversity Plus: hDFCGF Assay for Monokine induced gamma interferon (MIG) Biomarker Activity (AID 2283063). Conditions: primary human foreskin fibroblasts; actives raise or lower the signal. An outline of the steps: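 MIG signal, determined by ELISA, reflects 24 h chemical exposure of human skin primary fibroblasts. DMSO serves as negative control and baseline.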

Read-out in test [5]: Matrix Metallopeptidase 1 (MMP1), MMP1 (gene 4312)
Briefly: BSK_hDFCGF_MMP1: BioMAP Diversity Plus: hDFCGF Assay for Matrix Metallopeptidase 1 (MMP1) Biomarker Activity (AID 2283064). The conditions noted are these: primary human foreskin fibroblasts; actives raise or lower the signal. The gist of the method:
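hDFCGF primary fibroblasts (human foreskin); chemical added; 24 h; MMP1 by ELISA; bidirectional fit vs DMSO.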

Read-out in test [6]: Vascular cell adhesion molecule 1 (VCAM1), VCAM1 (gene 7412)
The test is described as follows: BSK_hDFCGF_VCAM1: BioMAP Diversity Plus: hDFCGF Assay for Vascular cell adhesion molecule 1 (VCAM1) Biomarker Activity (AID 2283065).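 For AC50: VCAM-1 protein level quantified by ELISA after 24 h chemical exposure.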 Conditions: primary human foreskin fibroblasts; actives raise or lower the signal. An outline of the steps: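 Cells are dosed, cultured for 24 h, then VCAM-1 is quantified by ELISA; signal increases and decreases are both fitted relative to DMSO.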

Read-out in test [7]: Plasminogen activator inhibitor-1 (PAI1), SERPINE1 (gene 5054)
The test is described as follows: BSK_hDFCGF_PAI1: BioMAP Diversity Plus: hDFCGF Assay for Plasminogen activator inhibitor-1 (PAI1) Biomarker Activity (AID 2283066). The conditions noted are these: primary human foreskin fibroblasts; actives raise or lower the signal. An outline of the steps:
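PAI-1 levels, determined by ELISA, served as the endpoint in human foreskin fibroblast cultures exposed to compound for 24 h, with DMSO as baseline.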

Read-out in test [8]: Interferon-gamma inducible Protein 10 (IP10), CXCL10 (gene 3627)
The test is described as follows: BSK_KF3CT_IP10: BioMAP Diversity Plus: KF3CT Assay for Interferon-gamma inducible Protein 10 (IP10) Biomarker Activity (AID 2283068). Conditions: primary human keratinocytes with fibroblasts; actives raise or lower the signal. The gist of the method: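 KF3CT co-culture (keratinocytes + foreskin fibroblasts), 24 h compound, IP-10 by ELISA; bidirectional fit vs DMSO baseline.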

A short description of test [9]: BSK_KF3CT_SRB: Viability Assessment in the BioMAP Diversity Plus: KF3CT Assay (AID 2283069).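 Note: total protein by sulforhodamine B staining as a cytotoxicity measure; read 24 h after compound addition; fitted for both signal gain and loss against DMSO baseline.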 The conditions noted are these: primary human keratinocytes with fibroblasts. An outline of the steps:
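Keratinocytes co-cultured with foreskin fibroblasts (human primary); chemical added, 24 h; fix 10% TCA, stain 0.1% SRB, A560. Bidirectional fit vs DMSO.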

Read-out in test [10]: Intercellular Adhesion Molecule 1 (ICAM1), ICAM1 (gene 3383)
The test is described as follows: BSK_KF3CT_ICAM1: BioMAP Diversity Plus: KF3CT Assay for Intercellular Adhesion Molecule 1 (ICAM1) Biomarker Activity (AID 2283067). Conditions: primary human keratinocytes with fibroblasts; actives raise or lower the signal. An outline of the steps: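 Dose the keratinocyte/fibroblast co-culture, wait 24 h, measure ICAM-1 by ELISA, then fit increases or decreases against DMSO. Cytotoxicity is checked in parallel cultures by SRB total-protein staining.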

A word on the AC50: it is the concentration giving half of the maximal activity seen. Consider `CCCN(CCC)c1c([N+](=O)[O-])cc(S(N)(=O)=O)cc1[N+](=O)[O-]`, for which the AC50 was 32.9 µM (active) and 30.5 µM (active) and 31.2 µM (active) in [1]; 21.1 µM (active) and 29.3 µM (active) and 31.4 µM (active) in [2]; 33.5 µM (active) and 34 µM (active) in [3]; 32 µM (active) and 34.1 µM (active) in test [4]; 33.6 µM (active) and 348 nM (active) in [5]; 32.7 µM (active) and 35.6 µM (active) in [6]. Further, the AC50 in test [7] is 21.1 µM (active) and 21.6 µM (active); in [9], 34.6 µM (active). Besides, the result in test [1], in test [3], in [4], in [5], in test [6] and in test [7] was inactive. Further, the outcome in test [8] and in test [9] was inactive.

Regarding `CC(C)Oc1cc(-n2nc(C(C)(C)C)oc2=O)c(Cl)cc1Cl`, the AC50 in test [1] is 15.2 µM (active); in [2], 28.6 µM (active); in test [5] it was 5.65 µM (active); in [6] it was 32 µM (active); in test [7], 24.4 µM (active); in test [8] it was 14.9 µM (active). The outcome in test [3], in test [4], in test [10] and in test [9] was inactive.

For the compound `CCCCNC(=O)OCC#CI`, the AC50 in test [1] is 5.14 µM (active) and 9.67 µM (active); in [2], 12.4 µM (active) and 3.49 µM (active); in test [3], 7.08 µM (active) and 26 µM (active); in test [4] it was 5.27 µM (active) and 3.85 µM (active); in [5], 8.48 µM (active) and 7.13 µM (active); in test [6], 3.08 µM (active) and 10.7 µM (active). The AC50 in test [7] is 7.77 µM (active) and 7.46 µM (active); in [8], 33.2 µM (active) and 11.9 µM (active); in test [9], 29.3 µM (active) and 18 µM (active).

Regarding `Oc1ccccc1-c1ccccc1`, the result in test [1], in [2], in [3], in [4], in [5] and in test [6] was inactive. The result in [7], in [10], in [8] and in [9] was inactive.

Regarding `C=CCC1=C(C)C(OC(=O)C2C(C=C(C)C)C2(C)C)CC1=O` (centres undefined), the AC50 in [1] is 31.2 µM (active) and 38.4 µM (active) and 29.1 µM (active); in test [2], 32.4 µM (active) [middle of 4 runs]; in test [3], 33.9 µM (active) [middle of 4 runs]; in test [4], 38.9 µM (active) [middle of 4 runs]; in test [5] it was 35.6 µM (active) [middle of 4 runs]; in [6], 28.7 µM (active) [middle of 4 runs]. The AC50 in test [7] was 30.4 µM (active) and 38.4 µM (active) and 38.8 µM (active); in [8], 35 µM (active) and 31 µM (active) and 29.2 µM (active); in test [9] it was 34.7 µM (active) and 25.5 µM (active). For the same compound, the result in test [10], in [8] and in test [9] was inactive.

`COC(=O)C(C)Oc1ccc(Oc2ccc(Cl)cc2Cl)cc1` (centres undefined): the result in test [1], in test [2], in test [3], in test [4], in [5] and in test [6] was inactive. In addition, the result in [7], in test [8] and in test [9] was inactive. For the same compound, the AC50 in test [8] was 25.4 µM (active) and 20 µM (active).

For the compound `CC(C)(C)c1ccc(CSc2cnn(C(C)(C)C)c(=O)c2Cl)cc1`, the AC50 in test [1] is 7.69 µM (active); in test [6], 31.6 µM (active); in test [8], 31.3 µM (active); in test [9] it was 20 µM (active). The result in test [2], in test [3], in [4], in test [5], in [7] and in test [10] was inactive.

On to `O=C(O)c1nc(Cl)ccc1Cl`, for which the outcome in [1], in test [2], in test [3], in [4], in test [5] and in test [6] was inactive. The result in test [7], in test [10], in test [8] and in test [9] was inactive. Moreover, the AC50 in test [8] was 0.147 µM (active).

Regarding `COP(N)(=O)SC` (centres undefined), the result in [1], in [2], in [3], in [4], in test [5] and in [6] was inactive. For the same compound, the outcome in test [7], in test [10], in test [8] and in [9] was inactive.

Take `CNC(=S)S`: the outcome in test [1], in test [2], in [3], in test [4], in test [6] and in [7] was inactive. Moreover, the outcome in test [10] and in test [9] was inactive. The AC50 in [5] was 7.89 µM (active); in [8], 20.7 µM (active).

With `COc1cnc(OC)n2nc(NS(=O)(=O)c3c(OCC(F)F)cccc3C(F)(F)F)nc12`, the result in test [1], in [2], in test [3], in test [4], in test [5] and in [6] was inactive. Moreover, the outcome in [7], in [8] and in [9] was inactive. The figures for the AC50 in [3] and in test [8] were 20 µM (active) and 34.2 µM (active), respectively.

On to `COc1nc(C)nc(NC(=O)NS(=O)(=O)c2ccccc2CCC(F)(F)F)n1`, for which the outcome in test [1], in test [2], in test [3], in test [4], in test [5] and in test [6] was inactive. The outcome in test [7], in test [8] and in test [9] was inactive. For the same compound, the AC50 in test [5] is 0.439 µM (active).

The record behind these values is PubChem BioAssay (EPA / NIEHS).
